The nature of test [1]: NCI Yeast Anticancer Drug Screen. Data for the rad50 strain (AID 155).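 Further: 0% = growth of vehicle-only cultures of the same strain.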 The conditions noted are these: S. cerevisiae rad50 strain growth inhibition; at 50.0 µM; stronger effect = higher value. In a few lines: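 Readout: growth inhibition relative to vehicle-treated cultures. Compound exposure was carried out in a genetically defined yeast strain deficient in DNA damage repair.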
Test [2] in a line: NCI Yeast Anticancer Drug Screen. Data for the mec2-1 strain (AID 157). The conditions noted are these: S. cerevisiae mec2-1 strain, at 50.0 µM, stronger effect = higher value. The method in brief: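 Cells of the genetically defined mec2-1 yeast strain are incubated with test compound. Inhibition of growth is calculated against vehicle-treated controls.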
A short description of test [3]: NCI Yeast Anticancer Drug Screen. Data for the sgs1 mgt1 strain (AID 161).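 Further: 0% = growth of cultures given vehicle only.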 To be noted: S. cerevisiae sgs1 mgt1 strain, at 50.0 µM, stronger effect = higher value. The method in brief:
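Read-out: growth inhibition vs vehicle controls. Cells: mutant yeast strain deficient in DNA damage repair.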

Test [4] in a line: NCI Yeast Anticancer Drug Screen. Data for the cln2 rad14 strain (AID 165).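 Further: 0% = growth equal to vehicle treated cultures.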 The conditions noted are these: S. cerevisiae cln2 rad14 strain, at 50.0 µM, stronger effect = higher value. In a few lines:
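The screen exposed genetically defined yeast (cln2 rad14) to test compounds and scored growth inhibition relative to vehicle-treated controls.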

Test [5] in a line: NCI Yeast Anticancer Drug Screen. Data for the bub3 strain (AID 167). The conditions noted are these: S. cerevisiae bub3 mutant strain, at 50.0 µM, stronger effect = higher value. In a few lines:
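Readout: yeast growth inhibition, expressed relative to vehicle-only wells. The test organism is a mutant strain from a panel with lesions in DNA repair or checkpoint genes.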

The nature of test [6]: NCI Yeast Anticancer Drug Screen. Data for the mlh1 rad18 strain (AID 175). To be noted: S. cerevisiae mlh1 rad18 strain growth inhibition; at 50.0 µM; stronger effect = higher value. The method in brief: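 Compound-treated yeast growth, normalised to vehicle controls. Strain bears defined DNA repair mutations.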

The structures appear in SMILES notation. The panel holds about 79,000 compounds, 15% with a hit somewhere; the sample as a whole holds those more often. Values without a mark were called inactive. Calls of active or inactive are those of the source. No stated cut-off is given here; in the data, active means growth inhibition above about 70%; inactive means the rest.

`CC(=O)N(C)O`: the growth inhibition in test [1] was 21.2%; in test [2], 17.4%; in test [3], -4.05%; in test [4], -5.85%; in test [5], -19.9%; in test [6], -0.4%.
As to `O=C1c2ccccc2C(=O)N1Br`, the growth inhibition is 0.15% in test [1]; -19.5% in test [2]; 6.5% in test [3]; 10.8% in test [4]; 3.6% in test [5]; 18.9% in test [6].
For the molecule `CCOC(=O)C(C)c1nc2cc(N3CCOCC3)c(F)cc2[nH]c1=O` (stereo not drawn), the growth inhibition was 24.6% in test [1]; -7.55% in test [2]; 11.7% in test [3]; 28.6% in test [4]; 5.7% in test [5]; 4.95% in test [6].
Consider `Cc1nc(-c2ccc([N+](=O)[O-])cc2)cn2c1nc1ccccc12`, for which the growth inhibition was -26.9% in test [1]; -33% in test [2]; -34.1% in test [3]; -67.6% in test [4]; -4.25% in test [5]; -17.8% in test [6].
Turning to `CC(=O)C(N=NC1CCC(S(=O)(=O)NB2N=CS2)CC1)C(=O)Nc1ccccc1C` (stereo not drawn), the growth inhibition is -32.2% in test [1]; -1.05% in test [2]; -5.9% in test [3]; 16.5% in test [4]; 9.35% in test [5]; 15.4% in test [6].
Consider `O=CNCCN(C=O)CCO`, for which the growth inhibition in test [1] was -28.6%; in test [2], -29.9%; in test [3] it was -31.9%; in test [4], 1.85%; in test [5], -12%; in test [6] it was -9.55%.
With `COc1ccc(N2C(=O)C3c4[nH]c5ccccc5c4C4CC(C)CC(C)C4C3C2=O)cc1` (stereo not drawn), the growth inhibition in test [1] was 53%; in test [2], 0.65%; in test [3], 8.85%; in test [4] it was -25.2%; in test [5], 41%; in test [6], 14.7%.
Consider `CN(C)Cc1cc(C=O)cc(CN(C)C)c1O`, for which the growth inhibition was 10.3% in test [1]; 4.6% in test [2]; -29.2% in test [3]; 13.4% in test [4]; 10.7% in test [5]; 5.8% in test [6].
In the case of `Cc1ccc(N)c(C(=O)Nc2ccc(Br)cc2)c1`, the growth inhibition is -19.6% in test [1]; -18.6% in test [2]; -10.1% in test [3]; -8.85% in test [4]; -17.6% in test [5]; -16.6% in test [6].
Consider `c1ccc2c(c1)NC1C3(CCC4CCCCC241)SCCS3` (stereo not drawn), for which the growth inhibition in test [1] is 9.45%; in test [2], 2.3%; in test [3] it was 6.8%; in test [4], 8.8%; in test [5], -2.1%; in test [6] it was -1.15%.
`Cc1[nH]c(=O)[nH]c(=O)c1NC=O`: the growth inhibition is -3.6% in test [1]; -28.3% in test [2]; -8.85% in test [3]; 14.6% in test [4]; -11.8% in test [5]; -27.1% in test [6].
In the case of `[O-]/[N+]1=[N+](\[O-])c2ccccc2COCc2ccccc21`, the growth inhibition in test [1] is -5.2%; in test [2] it was -12.3%; in test [3], -12.4%; in test [4] it was -44.5%; in test [5] it was -8.1%; in test [6], -14.2%.
With `NC(=S)n1nc(-c2ccccc2)c(N=Nc2ccc(Br)cc2)c1-c1ccccc1`, the growth inhibition in test [1] is 38.6%; in test [2], 3.8%; in test [3], 21.7%; in test [4], 15.4%; in test [5], 14.2%; in test [6] it was 12.4%.
With `Clc1ccc(C2OCCCO2)cc1`, the growth inhibition in test [1] is -21.1%; in test [2] it was 7.8%; in test [3] it was -9.7%; in test [4] it was 10.2%; in test [5] it was -8.4%; in test [6] it was -1.65%.
Turning to `O=C(CC[n+]1ccccc1)NCCCCCCNC(=O)CC[n+]1ccccc1`, the growth inhibition is -17.9% in test [1]; -31.9% in test [2]; -23.5% in test [3]; 7.5% in test [4]; -17.4% in test [5]; -21.9% in test [6].
`NCCCc1ccc2oc3ccccc3c2c1`: the growth inhibition in test [1] is 23.8%; in test [2], -14.2%; in test [3], 13.9%; in test [4], 15.5%; in test [5] it was -22.3%; in test [6], 24.4%.
In the case of `COc1cc(/C=C/c2ccc(/C=C/c3cc(OC)c(OC)c(OC)c3)cc2)cc(OC)c1OC`, the growth inhibition in test [1] is 11.2%; in test [2] it was -5.65%; in test [3], -29.9%; in test [4] it was 1.8%; in test [5], -8.75%; in test [6] it was -9.9%.
On to `COc1cc2c(c([N+](=O)[O-])c1)NC(=O)CS2`, for which the growth inhibition is -81.2% in test [1]; -60.5% in test [2]; -17.2% in test [3]; -4.5% in test [4]; 0.95% in test [5]; -28.1% in test [6].
With `COC(=O)c1c(-c2ccccc2)cc2c3cc(-c4ccccc4)c(C(=O)OC)n3c3ccccc3n12`, the growth inhibition is -2.35% in test [1]; -4.55% in test [2]; -31.5% in test [3]; -23.9% in test [4]; -1.95% in test [5]; -10.6% in test [6].
Regarding `COc1ccc2ccccc2c1`, the growth inhibition is -21% in test [1]; -30% in test [2]; -12.2% in test [3]; -23.9% in test [4]; 1.35% in test [5]; -31.6% in test [6].
As for `CCC(C)(C)C1CCCCC1OC(C)=O` (stereo not drawn), the growth inhibition in test [1] is 7.95%; in test [2] it was -2.6%; in test [3], 2.55%; in test [4], 7.95%; in test [5] it was 2.9%; in test [6], 1.25%.
In the case of `O=C1N(CCN2CCC3(CC2)OCCO3)CCN1c1cc(Cl)cc(Cl)c1`, the growth inhibition in test [1] is 56.9%; in test [2], 25.4%; in test [3] it was 51%; in test [4] it was 34.3%; in test [5] it was 24.6%; in test [6] it was 37.8%.
For the molecule `CN(C)c1ccc(/C=C/c2ccnc3ccc(Cl)cc23)cc1`, the growth inhibition is 23% in test [1]; 22.5% in test [2]; 32.1% in test [3]; 5.85% in test [4]; 21.6% in test [5]; 34% in test [6].
For the molecule `CCCCCCCCCCCCCCCCOc1ccc(OC)cc1C(=O)NNC(=S)SC`, the growth inhibition in test [1] was 14.7%; in test [2], -0.1%; in test [3], 24.6%; in test [4], 8.55%; in test [5] it was 34%; in test [6], 21.2%.
In the case of `CC1=CC(=O)C(C(C)C)=CC1=O`, the growth inhibition is -9.55% in test [1]; 7.25% in test [2]; -4.25% in test [3]; 22.6% in test [4]; 4.7% in test [5]; 0.5% in test [6].
On to `O=C1CCN2C=CC=CC2=N1`, for which the growth inhibition in test [1] was -14.6%; in test [2], -8.6%; in test [3], 2.15%; in test [4], -26.6%; in test [5], -19%; in test [6] it was 6.95%.
Regarding `O=S1(=O)c2ccccc2N2CCCc3cc(Cl)cc1c32`, the growth inhibition in test [1] was -49.9%; in test [2] it was -23.1%; in test [3], -41.7%; in test [4], -3.35%; in test [5] it was -8.9%; in test [6] it was -4.15%.
Turning to `CCOC(=O)C(C)(Cc1cccc2ccccc12)C(=O)OCC`, the growth inhibition in test [1] was -33.6%; in test [2], -19.3%; in test [3], 5.1%; in test [4], -54.2%; in test [5], 29.8%; in test [6], -24.9%.
Consider `Nc1nc(=O)n(CCCCCCc2ccccc2)cc1-c1ccc(Cl)c(Cl)c1`, for which the growth inhibition in test [1] was -4.75%; in test [2] it was -8.95%; in test [3] it was 8%; in test [4], 83.7% (active); in test [5], 3.65%; in test [6], 0.45%.
Regarding `O=C1C2=C(OCO2)C(=O)C2=C1OCO2`, the growth inhibition in test [1] is 2.65%; in test [2] it was 20.8%; in test [3], 21.1%; in test [4], 3.7%; in test [5], 9.95%; in test [6], 3.2%.
As for `c1ccc2c(c1)N=C(NNC1=Nc3ccccc3SC1)CS2`, the growth inhibition was 2.35% in test [1]; -2.85% in test [2]; 2.4% in test [3]; -0.55% in test [4]; 1.25% in test [5]; 0.65% in test [6].
In the case of `COC(=O)C(C)(Cc1ccc2c(c1)nnn2C(C)=O)NC(C)=O` (stereo not drawn), the growth inhibition was -11.4% in test [1]; -1.25% in test [2]; -4.15% in test [3]; -2.45% in test [4]; 22.6% in test [5]; -51.9% in test [6].
On to `c1ccc(Sc2nc(Sc3ccccc3)nc(Sc3ccccc3)n2)cc1`, for which the growth inhibition in test [1] was -23.9%; in test [2], -16.4%; in test [3], -15.2%; in test [4], 17.9%; in test [5], -20.1%; in test [6], -31.7%.
As for `COc1ccc(C)c(C2=CCCCC2)c1`, the growth inhibition is 4.65% in test [1]; 3.45% in test [2]; -9.15% in test [3]; -6.55% in test [4]; -2.35% in test [5]; -15.8% in test [6].
For `CCCCN=C1NC(N)=NC(C)(C)N1`, the growth inhibition in test [1] was -0.1%; in test [2], -0.35%; in test [3] it was -0.75%; in test [4], -37.5%; in test [5], -13.3%; in test [6], -18.9%.
Take `COC(=O)C(=O)Cc1cccc(OC(C)=O)c1C(=O)OC`: the growth inhibition in test [1] is 8.55%; in test [2], 6.4%; in test [3], 6.6%; in test [4], -94%; in test [5], 9.35%; in test [6] it was 2.6%.
With `CCOC(=O)C1NC(=O)C(C(=O)OCC)C1C(C)C` (stereo not drawn), the growth inhibition was 9.45% in test [1]; 20.9% in test [2]; 0.35% in test [3]; -8.25% in test [4]; -4.05% in test [5]; -9.05% in test [6].
Consider `CC(=O)NC(C)CC1=CC(=O)C(C)=CC1=O` (stereo not drawn), for which the growth inhibition was 1.45% in test [1]; -13.4% in test [2]; -16.1% in test [3]; -33.7% in test [4]; -18.9% in test [5]; -11.6% in test [6].

(Values after PubChem BioAssay (NCI).)
